Sampled rows, rich in hits. Any-hit rate of the full collection: about 21%.
NS1 inh: influenza NS1 inhibition. Potency, µM (top dose mostly 46.1 µM), without a hit: top-dose activity, positive = more growth. hit rate 0.4% among 270,000. AID 2326; calls by dose curve; further: potency means the concentration at half of the fitted maximal effect; actives are rising curves; nearly all actives have a fitted effect of over 50% in size
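A cell-based growth assay was used: compounds that relieve NS1-induced slow growth of budding yeast raise OD600. Assay medium was yeast nitrogen base with ammonium sulphate and -URA supplement, pH 6.0, with 2% galactose.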
Shiga inhibitor: blocks Shiga toxin action in Vero cells; hit rate 9.2% among 290,000; Vero cells, Shiga toxin protein synthesis inhibition reporter; inhibition, % at 38.7 µM; in the data active means inhibition mostly above about 28%, no sharp cut-off; inactive means mostly below about 43%; further: 0% is about no effect
CHX counter: counter-screen hit for Shiga toxin inhibitors, cycloheximide; hit rate 12% among 300,000; cell reporter, cycloheximide protein synthesis inhibition counterscreen; max response, %; in the data active means max response mostly above about 13%, no sharp cut-off; inactive means mostly below about 14%; further: read at 38.3 µM for the half of the compounds with a filed dose; 0% is about no effect
Pf growth 48h: P. falciparum growth inhibition at 48 hours (one generation); P. falciparum luciferase growth in erythrocytes, 48 h; Potency, µM (titrated, usually from 28.7 µM), for the others: at the highest dose activity change, negative = inhibition, usual class: inhibitors; hit rate 5.9% among 310,000; further: potency means the concentration at half of the fitted maximal effect; on the % scale 0 is the no-effect control and ±100 the full control effect
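Read-out is firefly luciferase luminescence from an integrated reporter in P. falciparum, so falling signal marks reduced parasite growth. Infected erythrocytes were at 2% hematocrit and 0.1% parasitemia (final) in Albumax-supplemented RPMI 1640.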
Pf growth 96h: inhibits malaria parasite growth, 96 h; P. falciparum luciferase reporter growth, 96 h; Potency, µM (top dose mostly 28.7 µM), for inactives: at the top dose activity change, negative = inhibition, usual class: inhibitors; hit rate 6.9% among 320,000; AID 504834; further: potency means the concentration at half of the fitted maximal effect; on the % scale 0 is the no-effect control and ±100 the full control effect
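Readout is luminescence from an integrated firefly luciferase in P. falciparum. Red cells, 2% hematocrit and 0.05% parasitemia final, were cultured with compound through two parasite generations (96 hours) at 37 C, 5% CO2.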
* hit, by the source's call; ? = inconclusive; · = no result shown. Unless noted, the call rests on the fitted dose curve; in most records, active means well fitted inhibition curve with a large enough effect; inconclusive means small, poorly fitted or top-dose-only effect, or another doubt; inactive means no such curve, though single readings can be large or run the other way.

SMILES	NS1 inh	Shiga inhibitor	CHX counter	Pf growth 48h	Pf growth 96h
COc1ccc(N2C(=O)/C(=C/c3cccs3)C(=O)NC2=S)cc1	7%	-13	-1	-2%	17%
COCCOC(=O)C1=C(C)Nc2cc(=O)[nH]c(=O)n2C1c1cccc([N+](=O)[O-])c1 (centres undefined)	-12%	-8	-4	?	-28%
C[n+]1cccc2cccc([O-])c21	3%	-4	1	3.3µM*	?
O=C(CSc1nc(-c2ccccc2)cc(C(F)(F)F)n1)c1cccc([N+](=O)[O-])c1	8%	12	-3	-21%	?
CCN1CCN(Cc2ccc(NC(=O)c3cc(NC(=O)c4cnnc5ccccc45)cc(OC)c3)cc2C(F)(F)F)CC1	-7%	-4	-4	2.3µM*	2.9µM*
CCN1CCN(Cc2ccc(NC(=O)c3ccc(C)c(NC(=O)N4CCNC4=O)c3)cc2C(F)(F)F)CC1	2%	-7	2	?	?
COc1ccccc1C(=O)Nc1ccc2c(c1)C(=O)NC2=O	1%	22*	28*	27%	?
CCc1cccc(NS(=O)(=O)c2ccc3c(c2)NC(=O)C(C)S3)c1 (centres undefined)	14%	-5	-2	18%	24%
CC(C)(C)c1ccc(-c2noc(CCC(=O)Nc3cccnc3)n2)cc1	3%	4	-3	-4%	27%
CCOc1ccccc1N1CCN(C(=O)c2ccc(-c3ccc(OC(C)=O)cc3)cc2)CC1	15%	18	-1	·	-17%
COc1ccc(C(C(=O)NC2CCCC2)N(C(=O)Cc2cccs2)C2CC2)cc1OC (centres undefined)	1%	-2	-5	-15%	0%
COc1cc(/C=C(\C#N)C(=O)NCC2CCCO2)ccc1OCC(=O)O (centres undefined)	3%	-10	-2	35%	2.3µM*
CC(=O)Nc1ccn(C2OC(C(COC(C)=O)NC(=O)C(C)NC(=O)OC(C)(C)C)C(OC(C)=O)C2OC(C)=O)c(=O)n1 (centres undefined)	·	16	2	·	·
COc1ccc(NC(=O)c2ccccc2NC(=O)c2cccs2)cc1	1%	15	9	53%	30%
COc1ccccc1N1CCN(C(=O)C2CCN(S(=O)(=O)c3ccc4c(c3)CC(C)N4C(C)=O)CC2)CC1 (centres undefined)	-12%	6	2	12µM*	17%
O=C(O)c1ccc(N=Cc2c(O)ccc3oc4c(c23)CCCC4)cc1	-52%	31	17*	1%	22%
CC(=O)NCC(=O)OCN1C(=O)c2ccccc2C1=O	4%	5	-2	19%	37%
COc1cccc(NC(=O)CCc2nc(-c3ccccc3F)no2)c1	-19%	13	17*	9%	·
Cc1ccc(C)c(NC(=O)NNC(=O)c2cc3ccccc3cc2O)c1	2%	-19	11	30%	11%
Cc1ccc(C2(c3noc(CN(C)CCCN4CCOCC4)n3)CCCC2)cc1	-5%	-6	2	-9%	8.3µM*
COc1cccc(/C=N/Nc2nc(-c3cccnc3)nc3ccccc23)c1	5%	65*	18*	?	?
O=C(/C=C/c1c(Cl)nc2ccccn12)N1CCN(c2ccccc2F)CC1	8%	-18	-1	0%	24%
CN(C)c1ccc(NC(=O)Nc2ccc3snnc3c2)cc1	5%	45*	27*	52%	-25%
Cc1ccc(-n2cc(CCCCCCCCC(=O)O)nn2)cc1	-14%	-1	1	1%	5.9µM*
CCN1CCN(Cc2ccc(NC(=O)c3ccc(C)c(NC(=O)c4nccn4C)c3)cc2C(F)(F)F)CC1	-2%	-4	6	?	-25%
COc1ccc(C(=O)O/N=C2\CCS(=O)(=O)c3sccc32)cc1	6%	19	16	1%	15%
COc1ccc(S(=O)(=O)NCCCn2ccnc2)cc1Cl	10%	1	-1	0%	19%
Cc1ccc(-n2c(O)c(C=NCc3ccccn3)c3ccccc3c2=O)cc1C	13%	10	-4	-27%	?
COc1ccc(N2CCN(C(=O)CN(c3cccc(OC)c3)S(=O)(=O)c3ccccc3)CC2)cc1	-9%	-1	-4	13µM*	?

Source: PubChem BioAssay
